hgDAF-12 ag: activates the H. glycines DAF-12 receptor ligand-binding domain; activation, % at 6.8 µM; 370,000 tested, 1.8% active; HEK293 GAL4-hgDAF12 UAS-luciferase reporter, agonist luminescence; normalized to butyrate control;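 active = activation above a cutoff set at the mean of all screened compounds plus 3 SD, cut at about 10% in these data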
AHR act: human AHR activation. P35869. AHR-responsive luciferase reporter cells, luminescence. activation, % at 5 µM. 320,000 tested, 2.5% active. AID 2796; in the data active = activation above about 47%
DAX1 inh-1: NR0B1 (DAX1) inhibition; HEK293 Gal4-DAX1 luciferase reporter, luminescence; inhibition, % at 6.75 µM; 340,000 tested, 0.99% active;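 active = inhibition above the mean over all tested compounds plus 3 SD, cut at about 4.2% in these data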;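 also: inhibition shows as a rise in luminescence from relieved DAX1 repression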
Target sequence (P51843 207-470 limits assumed): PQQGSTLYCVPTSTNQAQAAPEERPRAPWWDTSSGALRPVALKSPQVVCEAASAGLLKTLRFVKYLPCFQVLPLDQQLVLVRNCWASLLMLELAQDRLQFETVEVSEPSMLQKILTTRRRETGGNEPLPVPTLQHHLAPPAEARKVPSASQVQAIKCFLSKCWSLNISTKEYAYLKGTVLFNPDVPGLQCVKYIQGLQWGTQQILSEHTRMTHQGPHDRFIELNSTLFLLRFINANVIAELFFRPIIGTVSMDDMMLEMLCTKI
DAX1 inh-2: inhibitors of DAX1 repression of SF-1 activated StAR promoter | HEK293T StAR-luciferase reporter, SF-1/DAX-1 repression relief | inhibition, % at 6.8 µM | 370,000 tested, 1.1% active;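 active = inhibition above the mean over all tested compounds plus 3 SD, cut at about 3.6% in these data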;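 also: higher inhibition means more luminescence from relief of DAX-1 repression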
hcDAF12 agonist: activates DAF-12 receptor from parasite H. contortus; HEK293 hcDAF-12 lit1-tk-luc reporter, luminescence; 0% DMSO, 100% Δ7-dafachronic acid; activation, % at 6.8 µM; 370,000 tested, 1.4% active; AID 652067;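 active = activation above the mean of all tested compounds plus 3 SD, cut at about 5.5% in these data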
ssDAF-12 act: activates DAF-12 receptor from parasite S. stercoralis; HEK293 ssDAF-12/GRIP1 lit1-tk-luc reporter, luminescence; % of 3 µM dafachronic acid response; activation, % at 6.8 µM; AID 652126; 370,000 tested, 1% active;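 active = activation above the mean over all tested compounds plus 3 SD, cut at about 0.9% in these data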
A number is an active result; 0 = inactive; - = not tested or not shown. Only some compounds are listed: those with a hit (about 5.7% of all), similar ones and a draw of the others.

SMILES	hgDAF-12 ag	AHR act	DAX1 inh-1	DAX1 inh-2	hcDAF12 agonist	ssDAF-12 act
O=C(NCCSc1c[nH]c2ccccc12)c1ccc2c(c1)OCO2	0	50	0	0	0	0
FC(F)(F)c1ccc(Cl)c(Nc2nnc(-c3ccncc3)s2)c1	0	-	-	0	0	0
COc1ccccc1N(CC(=O)NCC1CCCO1)C(=O)CNS(=O)(=O)c1ccccc1 (centres undefined)	0	0	0	0	0	0
COCCn1c(SCC(=O)Nc2ccc(F)cc2F)nc2c([nH]c3ccccc32)c1=O	0	71	0	0	0	0
O/N=C(\COc1ccccc1O)c1ccccc1	0	0	0	0	0	0
COc1ccc(OCc2cc(-c3ccc(Cl)cc3)no2)cc1	0	0	0	0	0	0
O=C(NCCc1c[nH]c2ccccc12)Nc1cccc2ccccc12	0	0	0	0	0	0
Oc1c(Cl)cc(Cl)cc1/C=C/c1ccc2cccc(O)c2n1	0	51	0	0	0	0
O=C(c1cccc(F)c1)n1ccc2ccc(-c3ccc4ccn(Cc5ccccc5)c4c3)cc21	0	-	-	0	0	0
Cc1c(-c2cc(Br)ccc2O)nc2cc3c(cc2c1C)OCO3	0	62.7	4.3	0	0	0
O=C(NC(=S)Nc1ccc(Br)cn1)c1cncc(Br)c1	0	0	0	0	0	0
O=c1/c(=C/c2ccccn2)sc2n1CN(c1ccccc1)CN=2	0	0	0	0	0	0
CC(Oc1cc2oc(=O)c3c(c2cc1Cl)CCC3)C(=O)N1C[C@H]2C[C@@H](C1)c1cccc(=O)n1C2 (some centres undefined)	0	0	0	0	0	0
Cc1ccc(C)c(NC(=S)N(C)CCO)c1	0	0	4.8	0	0	0
Fc1ccc(CSc2nncn2NCc2ccccc2)cc1	0	0	6.9	0	0	0
CCC(=NCCc1ccc(OC)c(OC)c1)c1ccccc1O	0	0	6.1	0	0	0
O=C(N/N=C/c1cccc2ccccc12)c1cc2ccccc2o1	0	-	0	0	0	0
COCCn1c(SCC(=O)Nc2ccccc2F)nc2c([nH]c3ccccc32)c1=O	0	61	0	0	0	0
COc1ccc(C(CNC(=O)C(=O)Nc2ccc3c(c2)OCCO3)N2CCN(C)CC2)cc1 (centres undefined)	0	0	0	0	0	0
C=C(C)c1nc(Oc2ccccc2)nc(Oc2ccccc2)n1	0	-	6.0	0	0	0
COC(=O)C1CN(C(=O)c2cccc(OC(F)F)c2)c2ccccc2O1 (centres undefined)	0	49	0	0	0	0
COC(=O)c1ccccc1NC(=O)c1cnc2sccn2c1=O	0	0	0	0	0	0
O=C(O)c1ccc(COc2ccc3ccccc3c2/C=C2/NC(=O)N(c3ccccc3)C2=O)cc1	0	0	0	0	0	1.0
CNC(=S)Nc1cc2oc3ccccc3c2cc1OC	0	-	0	0	0	0
Cc1cc(C)c2nc(-c3ccccn3)cc(C(=O)NCc3ccco3)c2c1	0	69	0	0	0	0
SMILES	hgDAF-12 ag	AHR act	DAX1 inh-1	DAX1 inh-2	hcDAF12 agonist	ssDAF-12 act
COc1ccc2cc3c(N)nn(C(=O)c4cccc(F)c4)c3nc2c1	0	0	4.4	0	0	0
C=CCOc1c(Br)cc(CNn2c(C)n[nH]c2=S)cc1OC	0	48	0	0	0	0
NC(=O)CSc1nnc(SCc2ccc(F)cc2)s1	0	0	0	0	0	0
CCC(OC(=O)CN1C(=O)C(=O)c2ccccc21)C(=O)Nc1ccccc1OC (centres undefined)	0	-	0	0	0	0
CSc1ccccc1C(=O)NC1CCSc2ccccc21 (centres undefined)	0	0	0	0	5.7	0
CC(=O)C1=C(O)C=C(c2ccco2)CC1c1ccco1 (centres undefined)	0	0	0	0	0	0
CC(Sc1ncnc2ccccc12)C(=O)Nc1ccc2c(c1)OCO2 (centres undefined)	0	51	0	0	0	0
CN(C)C1(CNC(=O)C2CCN(S(=O)(=O)c3cccc(C(F)(F)F)c3)CC2)CCCCC1	0	0	0	0	0	0
Cc1cc(-c2ccc(Cl)cc2)n2nc(C)cc2n1	0	0	0	0	0	0
CCCCCCn1c(Br)nc2c1c(=O)n(C)c(=O)n2C	0	0	0	0	0	1.0
CC(C)CCOCC(=O)Nc1cccc(C(=O)O)c1	12.0	0	0	0	0	0
Cc1ccc(-n2nc3c(Cl)nnc(C)c3c2C)cc1	0	0	0	0	0	0
CC(NC(=O)c1cc2c(s1)CS(=O)(=O)C2)c1ccccc1 (centres undefined)	0	0	0	0	0	0
Cc1cc(C)nc(Nc2nc(C)c3cc4c(cc3n2)OCO4)n1	0	49	0	0	0	0
NC(=O)Cn1nnc(-c2ccc(NC(=O)c3ccc(F)cc3)cc2)n1	0	0	0	0	0	0
C/C(=N\Nc1nc2ccccc2[nH]1)c1ccc2c(c1)OCO2	0	128	0	0	0	0
CCCC(=O)n1nc(-c2ccc(C)cc2)nc1NCc1ccco1	13	0	0	0	0	0
COc1ccc(C)cc1S(=O)(=O)n1cnc2ccccc21	0	0	0	0	0	0
Cn1nc(C(F)(F)F)cc1C(=O)Nc1ccc(-c2ccno2)cc1	0	0	0	0	0	0
CN1C(=O)/C(=C/c2ccc(O)c([N+](=O)[O-])c2)N(C)C1=S	0	0	4.2	0	0	0
O=C(O)CCc1nc(-c2cccs2)no1	0	0	0	0	0	0
COc1ccc(Nc2nc3cc(C)ccc3cc2C#N)c(OC)c1	0	0	0	0	0	0
CCOc1ccc(NC(=S)NCc2ccc3c(c2)OCO3)cc1	0	0	5.5	0	0	0
CCOC(=O)CSc1nc(N)c(C#N)cc1C#N	0	0	0	0	0	0
N#CCc1cc2ccc3cccc4ccc(c1)c2c34	0	0	7.0	0	0	0
Cc1cc(-c2ccc(C)c(S(=O)(=O)NCC3CCN(Cc4ccccc4F)CC3)c2)on1	0	0	0	0	0	0
COc1ccc(-n2nc(C(=O)NCC(=O)N3CCCC3)c3ccccc3c2=O)cc1	0	0	5.2	0	0	0
Cc1nc2c(nc1C)C(=O)c1ccccc1C2=O	0	-	0	0	0	0
CN1/C(=C\C(=O)COc2ccc3c(c2)OCO3)C(C)(C)c2ccccc21	0	56	0	0	0	0
CCN(CC)C(=O)c1cc(-c2ccc(Br)cc2)on1	10.8	0	0	0	0	0.9
